Reference: PubChem BioAssay AID770 (SRMLSC, 2007)
The whole screen tested about 3,300 compounds, of which fewer than 10 were called active.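 How the source made its calls: active means growth inhibition above 90% in viable cell count at a single dose; inactive means growth inhibition below 90%.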 A selection follows.

Assay: HT29 colon tumor cell growth inhibition, primary screen, imaging, high content imaging, 24 h, CellTiter-Glo (AID 770);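 on condensed nuclei: share of cells whose nuclear area falls below control median minus 1.5 SD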
Conditions: HT29 cell number by imaging, at 10 µM, stronger effect = higher value; for condensed nuclei: measured here: percent cells with condensed nuclei
[1] = measured here: ATP CellTiter-Glo viability

CN1C2C=C3C(C#N)=C(N)C(C#N)(C#N)[C@@H](c4cccs4)C3C1CC2 (stereo not given in full)
growth inhibition: -11.2% (inactive) | growth inhibition [1]: -11.8% | condensed nuclei: 3.15%

CCOC(=O)NC(O)C(=O)c1cccs1 (stereo not given)
growth inhibition: -55.2% (inactive) | growth inhibition [1]: -7.3% | condensed nuclei: 1.51%

CSC1=C(C#N)C(c2ccc(C)s2)CC(=O)N1 (stereo not given)
growth inhibition: 22.7% (inactive) | growth inhibition [1]: 4.49% | condensed nuclei: 3.3%

Nc1ccc2oc(-c3ccccc3Cl)nc2c1
growth inhibition: 26.7% (inactive) | growth inhibition [1]: 5.57% | condensed nuclei: 11.4%

CCCCCCOc1ccc(C(=O)n2cnc(N)n2)cc1
growth inhibition: -1.14% (inactive) | growth inhibition [1]: -15.8% | condensed nuclei: 1.48%

CCCOc1ccc(/C(O)=C2/C(=O)C(=O)N(CCN(C)C)C2c2ccncc2)cc1 (stereo not given)
growth inhibition: -14% (inactive) | growth inhibition [1]: -1.78% | condensed nuclei: 5.23%

Nc1nonc1-c1noc(N2CCOCC2)n1
growth inhibition: -12.5% (inactive) | growth inhibition [1]: -12.3% | condensed nuclei: 1.72%

c1ccc(N2CCN(c3nc(-c4ccccn4)nc4ccccc34)CC2)cc1
growth inhibition: 4.92% (inactive) | growth inhibition [1]: -10.8% | condensed nuclei: 11.6%

CN(C)/C=C1\N=C(c2cccs2)OC1=O
growth inhibition: 21% (inactive) | growth inhibition [1]: 8.97% | condensed nuclei: 2.88%

Cc1cccc(C)c1OCC(O)CNS(=O)(=O)c1ccccc1C(=O)N1CCOCC1 (stereo not given)
growth inhibition: -11.9% (inactive) | growth inhibition [1]: -0.31% | condensed nuclei: 3.46%

CN(C)CCCN1c2ccccc2Sc2ccc(Cl)cc21
growth inhibition: 37.5% (inactive) | growth inhibition [1]: 25.5% | condensed nuclei: 5.79%

Cc1ccc(N(CN2C(=O)NC(C)(C)C2=O)CN2C(=O)NC(C)(C)C2=O)cc1
growth inhibition: 24.1% (inactive) | growth inhibition [1]: -7.36% | condensed nuclei: 3.39%

CCOc1ccc(-n2c(SCc3ccc(C#N)cc3)nnc2-c2cccnc2)cc1
growth inhibition: 17.1% (inactive) | growth inhibition [1]: -9.28% | condensed nuclei: 4.78%

CCOc1ccc(/C(O)=C2/C(=O)C(=O)N(CCN(CC)CC)C2c2ccco2)cc1 (stereo not given)
growth inhibition: -44.4% (inactive) | growth inhibition [1]: -11.1% | condensed nuclei: 3.46%

Cc1nc2c(c(=O)n1CC1CCCO1)c1nc3ccccc3nc1n2CC(C)C (stereo not given)
growth inhibition: 47.8% (inactive) | growth inhibition [1]: 4.29% | condensed nuclei: 7.73%

CCN(CC)C(=O)COn1c(SCC(=O)N(CC)CC)nc2ccccc2c1=O
growth inhibition: 28.8% (inactive) | growth inhibition [1]: -9.22% | condensed nuclei: 5.68%

COc1ccc(OC)c(C2/C(=C(/O)c3ccccc3)C(=O)C(=O)N2Cc2ccco2)c1 (stereo not given)
growth inhibition: 11.9% (inactive) | growth inhibition [1]: -6.75% | condensed nuclei: 4.83%

COc1ccc(N2CCN(c3oc(COc4ccc(Cl)cc4)nc3C#N)CC2)cc1
growth inhibition: 22.4% (inactive) | growth inhibition [1]: 12.5% | condensed nuclei: 2.73%

Cc1ccc(C(=O)C2=C(O)C(=O)N(CCN3CCOCC3)C2c2ccccn2)o1 (stereo not given)
growth inhibition: 20.8% (inactive) | growth inhibition [1]: 0.76% | condensed nuclei: 4.96%

OCCN1CCN(CCCN2c3ccccc3Sc3ccc(C(F)(F)F)cc32)CC1
growth inhibition: 89% (inactive) | growth inhibition [1]: 59.7% | condensed nuclei: 12.9%

Cc1ccc(N2C(=O)CC(Cn3nc(C)cc3C)C2=O)cc1 (stereo not given)
growth inhibition: 5.93% (inactive) | growth inhibition [1]: -3.3% | condensed nuclei: 4%

CC(C)Nc1nc(NC(C)C)nc(N(C)n2cnnc2)n1
growth inhibition: -12.4% (inactive) | growth inhibition [1]: -9.08% | condensed nuclei: 2.84%

COc1ccc(C(=O)OC(C)CN2CCN(C)CC2)cc1OC (stereo not given)
growth inhibition: 28.2% (inactive) | growth inhibition [1]: 1.58% | condensed nuclei: 5.84%

O=C(OCCCN1CCCC1)C1(c2ccccc2)CCCC1
growth inhibition: 3.8% (inactive) | growth inhibition [1]: 4.75% | condensed nuclei: 5.7%

CC1(C)CC(=O)C2=C(C1)N(Cc1ccco1)C(=O)C2(NC(=O)c1cccnc1)C(F)(F)F (stereo not given)
growth inhibition: 18.6% (inactive) | growth inhibition [1]: -14.4% | condensed nuclei: 1.91%

c1ccc2c(c1)NC(c1ccncc1)n1c-2nc2ccccc21 (stereo not given)
growth inhibition: 16.4% (inactive) | growth inhibition [1]: -9.59% | condensed nuclei: 3.13%

COc1ccc(OC)c(N=C(C)C2=C(O)COC2=O)c1
growth inhibition: 23.1% (inactive) | growth inhibition [1]: 7.81% | condensed nuclei: 1.86%

O=C(c1cccc2ccccc12)N1CCC(N2CCN(c3ccccc3)CC2)CC1
growth inhibition: -27.1% (inactive) | growth inhibition [1]: -18.2% | condensed nuclei: 3.56%

CC(C)CC(C(=O)O)C(C)CC(=O)Nc1ccn(-c2ccccc2)n1 (stereo not given)
growth inhibition: 23.8% (inactive) | growth inhibition [1]: -0.54% | condensed nuclei: 6.12%

COc1ccc(CNC(=O)[C@H](C)NC(=O)C2CCN(S(=O)(=O)c3ccc(C)cc3)CC2)cc1
growth inhibition: -1% (inactive) | growth inhibition [1]: -14.3% | condensed nuclei: 4.4%

CC1(C)NC(=O)N(CC(O)COc2cc3ccccc3cc2C(=O)N2CCCCC2)C1=O (stereo not given)
growth inhibition: 23.3% (inactive) | growth inhibition [1]: -6.38% | condensed nuclei: 4.21%

CC1(C)Cc2c(c(-c3ccccc3Cl)[nH]c(=O)c2C#N)CO1
growth inhibition: -42.2% (inactive) | growth inhibition [1]: -17.5% | condensed nuclei: 1.85%

Cc1cccc(C)c1NC(=O)CSCC(=O)c1ccc(O)c(O)c1
growth inhibition: 24.8% (inactive) | growth inhibition [1]: -2.15% | condensed nuclei: 7.02%

Nc1c2c(nc3ccccc13)N(c1ccccc1)CC2
growth inhibition: -26.1% (inactive) | growth inhibition [1]: -9.66% | condensed nuclei: 3.19%

Cn1c(O)c(C=Nc2ccc(Cc3ccncc3)cc2)c(=O)n(C)c1=O
growth inhibition: 13.2% (inactive) | growth inhibition [1]: -6.92% | condensed nuclei: 1.24%

CCc1cc(=O)oc2cc(C)c(CN3CCCC3)c(O)c12
growth inhibition: 22.4% (inactive) | growth inhibition [1]: 0.04% | condensed nuclei: 4.19%

COc1cc(C)nc(N(C)S(=O)(=O)c2ccccc2Cl)n1
growth inhibition: 7.98% (inactive) | growth inhibition [1]: -1.53% | condensed nuclei: 3.59%

N#CC1=C2SCC(O)(c3ccccc3)N2C(=O)CC1c1ccccc1 (stereo not given)
growth inhibition: 90.7% (active) | growth inhibition [1]: 28.5% | condensed nuclei: 46%

Cc1c(/C(O)=C2\C(=O)C(=O)N(CCN(C)C)C2c2cccnc2)cnn1-c1ccccc1 (stereo not given)
growth inhibition: 65.4% (inactive) | growth inhibition [1]: 24.8% | condensed nuclei: 7.5%

CCN(CC)c1ccc2cc(C(=O)Nc3ccccn3)c(=O)oc2c1
growth inhibition: 6.44% (inactive) | growth inhibition [1]: -4.18% | condensed nuclei: 2.75%

Cc1nc(Nc2ncc3c(n2)CCCC3=O)nc2ccccc12
growth inhibition: -21.1% (inactive) | growth inhibition [1]: -26.2% | condensed nuclei: 3.04%

COc1cccc2c1C(=O)c1c(O)c3c(c(O)c1C2=O)C[C@@](O)(C(C)=O)C[C@@H]3O[C@H]1C[C@H](N)[C@H](O)[C@H](C)O1
growth inhibition: 96.9% (active) | growth inhibition [1]: 33.6% | condensed nuclei: 8.82%

O=C(NCc1ccccc1)c1ccc(=O)[nH]n1
growth inhibition: -5.75% (inactive) | growth inhibition [1]: -8.23% | condensed nuclei: 3.79%

C=CCOc1ccc(C2/C(=C(\O)c3ccc(F)cc3)C(=O)C(=O)N2CCCN(C)C)cc1 (stereo not given)
growth inhibition: 12.6% (inactive) | growth inhibition [1]: -2.77% | condensed nuclei: 0.82%

CC1(C)Cc2c(c(N3CCOCC3)nc3sc(C#N)c(N)c23)CS1
growth inhibition: 16.1% (inactive) | growth inhibition [1]: 12.8% | condensed nuclei: 14%

CN1CC(=O)Nc2ccc(F)cc2C1=O
growth inhibition: 2.67% (inactive) | growth inhibition [1]: -9.28% | condensed nuclei: 13.9%

Cc1cccn2c(=O)c(/C=C(\C#N)S(=O)(=O)c3ccccc3)c(N3CCN(C)CC3)nc12
growth inhibition: 5.64% (inactive) | growth inhibition [1]: 13.3% | condensed nuclei: 3.93%

COC(=O)CSc1nnc(C)c(=O)[nH]1
growth inhibition: -50.8% (inactive) | growth inhibition [1]: -8.35% | condensed nuclei: 0.97%

Nc1nnc(CSCc2ccc(F)cc2)s1
growth inhibition: -13.9% (inactive) | growth inhibition [1]: -8.17% | condensed nuclei: 3.43%

COC(=O)c1ccc(C2/C(=C(/O)c3ccc(OC)cc3)C(=O)C(=O)N2c2cc(C)on2)cc1 (stereo not given)
growth inhibition: 8.36% (inactive) | growth inhibition [1]: 6.44% | condensed nuclei: 3.44%

CN(C)CCCN1c2ccccc2Sc2ccc(C(F)(F)F)cc21
growth inhibition: 62.5% (inactive) | growth inhibition [1]: 40.5% | condensed nuclei: 4.92%

COC(=O)CSc1nc(C)c(C(C)=O)cc1C#N
growth inhibition: 14.2% (inactive) | growth inhibition [1]: -9.13% | condensed nuclei: 4.87%

Cn1c(=O)c2c3c(sc2n2c(SCC(N)=O)nnc12)CC(C(C)(C)C)CC3 (stereo not given)
growth inhibition: -4.56% (inactive) | growth inhibition [1]: -15.8% | condensed nuclei: 3.87%

c1ccc(OCc2nn3c(C4CCCCC4)nnc3s2)cc1
growth inhibition: 0.33% (inactive) | growth inhibition [1]: -3.2% | condensed nuclei: 2.15%

CCOC(=O)N1CCN(c2ncnc3c2cnn3-c2ccc(OC)cc2)CC1
growth inhibition: 17% (inactive) | growth inhibition [1]: 5.78% | condensed nuclei: 3.96%

COc1ccc(C=NCCC2(O)CC(C)N(C)CC2C)cc1 (stereo not given)
growth inhibition: 22.1% (inactive) | growth inhibition [1]: -0.31% | condensed nuclei: 3.27%

CCOC(=O)C1CCN(c2nc3ccccc3nc2C(C#N)C(=O)OC(C)COC)CC1 (stereo not given)
growth inhibition: -2.37% (inactive) | growth inhibition [1]: 11.6% | condensed nuclei: 15.8%

Cc1cc(N2C(=O)C(=O)/C(=C(/O)c3ccccc3)C2c2cccs2)no1 (stereo not given)
growth inhibition: -3.8% (inactive) | growth inhibition [1]: -3.1% | condensed nuclei: 2.92%

COC(=O)C(NC(C)=O)(Nc1ccccc1)C(=O)OC
growth inhibition: -24.8% (inactive) | growth inhibition [1]: -9.05% | condensed nuclei: 3.37%

CC(C)Cc1nc(N2CCN(C(=O)Cc3ccccc3)CC2)c(C#N)c2c1COC(C)(C)C2
growth inhibition: -45.4% (inactive) | growth inhibition [1]: -6.01% | condensed nuclei: 0.93%
